Results taken from PubChem BioAssay (NCI).
This is part of a sample that, as a whole, favours compounds with a hit. Of some 83,000 tested, about 20% had one in any assay.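 Results are percent growth after 48 hours of single-concentration exposure. 100 means growth as in untreated cells, lower positive values show inhibition; negative values down to -100 show cell death.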 Unmarked numbers belong to inactive results. Calls of active or inactive are those of the source. How the source made its calls: active means growth percent below 10; inactive means the rest.

Experiments:
Test in all cases: NCI-60 one-dose screen, 48 h (100 = growth as untreated, 0 = no growth, -100 = all killed)
Conditions in all cases: 10 µM unless noted
[1] = system: SK-MEL-2 melanoma
[2] = system: EKVX NSCLC
[3] = system: SN12C renal
[4] = system: UO-31 renal
[5] = system: TK-10 renal
[6] = system: ACHN renal
[7] = system: CAKI-1 renal
[8] = system: A498 renal
[9] = system: HL-60(TB) leukemia
[10] = system: CCRF-CEM leukemia
[11] = system: MOLT-4 leukemia
[12] = system: SR leukemia
[13] = system: OVCAR-8 ovarian
[14] = system: OVCAR-5 ovarian
[15] = system: OVCAR-4 ovarian
[16] = system: SK-OV-3 ovarian
[17] = system: OVCAR-3 ovarian
[18] = system: HS 578T breast
[19] = system: RPMI-8226 leukemia
[20] = system: IGROV1 ovarian

Compound | growth [1] [%] | growth [2] [%] | growth [3] [%] | growth [4] [%] | growth [5] [%] | growth [6] [%] | growth [7] [%] | growth [8] [%] | growth [9] | growth [10] [%] | growth [11] [%] | growth [12] | growth [13] [%] | growth [14] [%] | growth [15] [%] | growth [16] [%] | growth [17] [%] | growth [18] [%] | growth [19] [%] | growth [20]
N#CCC(=O)c1ccccc1 | 114 | 99 | 109 | 79 | 119 | 106 | 101 | 117 | 98.4% | 110 | 95.2 | 107% | 96.5 | 105 | 109 | 105 | 102 | 107 |  | 
COc1ccc(N)cc1OC | 106 | 111 | 89.2 | 90.5 | 120 | 100 | 99 | 100 | 114% | 98.6 | 112 |  | 115 | 104 | 96.8 | 113 | 108 |  | 104 | 107%
CCC1(NC(=O)c2cc(F)c(F)c(F)c2F)C(=O)NC(=O)N(C(C)C)C1=O (stereo not drawn) | 68.4 | 93.1 | 81.7 | 68.2 | 123 | 96.6 | 93.6 | 98.2 | -22.6% (active) |  | 55 | -18.6% (active) | 79.4 | 109 | 84.6 | 150 | 138 | 28.3 | 107 | -56.8% (active)
CCC(=O)C(CC(C)N1CCCCCC1)(c1ccccc1)c1ccccc1 (stereo not drawn) | 103 | 90.8 | 97.8 | 67.3 | 84 | 97.6 | 79 | 84.5 | 95.5% | 96.1 | 93.9 | 102% | 97 | 89.1 | 84.2 |  | 96.5 | 96.7 |  | 78.6%
Cc1ccc(N2CCN(CCC#N)CC2)cc1 | 110 | 95.5 | 96 | 82.6 | 89.5 | 101 | 87.1 | 137 | 87% | 92 | 105 | 99.3% | 97.3 | 92.5 | 110 | 93.4 | 106 | 135 |  | 
CCOC(=O)c1cncn1C(C)c1ccccc1 (stereo not drawn) | 105 | 98.2 | 102 | 81 | 95.2 | 102 | 94.6 | 134 |  | 94.7 | 94.5 | 90.2% | 102 |  | 109 | 103 | 109 |  | 105 | 107%
